Data from PubChem BioAssay (NCI).
About 83,000 compounds went through this panel and 20% of them were active in at least one assay; those are over-represented in the sample as a whole.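 In brief: 96-well plates, 48 h treatment, single concentration, percent growth endpoint.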 Activity calls are given as the source filed them. How the source made its calls: active means growth percent below 10; inactive means the rest.

What was measured:
Experiment in all cases: NCI-60 one-dose screen, 48 h (100 = growth as untreated, 0 = no growth, -100 = all killed)
Settings in all cases: 10 µM unless noted
SR leukemia = test system: SR leukemia
RPMI-8226 leukemia = test system: RPMI-8226 leukemia
OVCAR-8 ovarian = test system: OVCAR-8 ovarian
OVCAR-5 ovarian = test system: OVCAR-5 ovarian
OVCAR-4 ovarian = test system: OVCAR-4 ovarian
SK-OV-3 ovarian = test system: SK-OV-3 ovarian
IGROV1 ovarian = test system: IGROV1 ovarian
OVCAR-3 ovarian = test system: OVCAR-3 ovarian
HS 578T breast = test system: HS 578T breast
NCI/ADR-RES ovarian = test system: NCI/ADR-RES ovarian

Measured: growth

CCSC1=CC(=O)c2ccccc2C1=O
active: OVCAR-4 ovarian -95.2% | OVCAR-3 ovarian -26.7%
inactive: SR leukemia 37.6% | RPMI-8226 leukemia 45.7% | OVCAR-8 ovarian 49.4% | OVCAR-5 ovarian 116% | SK-OV-3 ovarian 95.6% | IGROV1 ovarian 59.5% | HS 578T breast 94.8% | NCI/ADR-RES ovarian 71.8%

CC(=O)N(Cc1ccccc1)c1nc2ccc(O)c(CN(C)C)c2s1
inactive: SR leukemia 106% | RPMI-8226 leukemia 95.2% | OVCAR-8 ovarian 103% | OVCAR-5 ovarian 100% | OVCAR-4 ovarian 97.6% | SK-OV-3 ovarian 104% | IGROV1 ovarian 93.9% | OVCAR-3 ovarian 105% | HS 578T breast 92.6% | NCI/ADR-RES ovarian 93.5%

CCOC(=O)C1=C(C)N=C2SC=C(c3ccccc3)N2[C@H]1c1cn[nH]c1-c1ccc(Cl)cc1
active: SR leukemia -31.2% | RPMI-8226 leukemia -8.38% | IGROV1 ovarian -24.4%
inactive: OVCAR-8 ovarian 50.9% | OVCAR-5 ovarian 108% | OVCAR-4 ovarian 55.6% | SK-OV-3 ovarian 62.5% | OVCAR-3 ovarian 22.5% | HS 578T breast 45.6% | NCI/ADR-RES ovarian 69.4%

COc1ccc(/C(C)=C(\c2ccc(OCCN3CCCCCC3)cc2)c2ccc(OC(=O)c3ccccc3)cc2)cc1
inactive: RPMI-8226 leukemia 19.5% | OVCAR-8 ovarian 56.5% | OVCAR-5 ovarian 72.1% | OVCAR-4 ovarian 42.6% | SK-OV-3 ovarian 81.4% | IGROV1 ovarian 46.7% | OVCAR-3 ovarian 64.6% | HS 578T breast 35.9% | NCI/ADR-RES ovarian 60.7%
active: SR leukemia -8.34%

CCCCCCCCn1ccc2cc(NC(=O)Cn3cc(CN4CCOCC4)nn3)ccc21
inactive: SR leukemia 87.6% | RPMI-8226 leukemia 94.8% | OVCAR-8 ovarian 102% | OVCAR-5 ovarian 91.1% | OVCAR-4 ovarian 99.5% | SK-OV-3 ovarian 111% | IGROV1 ovarian 96.4% | OVCAR-3 ovarian 98.2% | HS 578T breast 90% | NCI/ADR-RES ovarian 115%

CN(C)c1ccc(/C=C2/C=C(c3ccccc3)OC2=O)cc1
inactive: SR leukemia 26.7% | RPMI-8226 leukemia 84% | OVCAR-8 ovarian 100% | OVCAR-5 ovarian 108% | OVCAR-4 ovarian 93.4% | SK-OV-3 ovarian 93.9% | IGROV1 ovarian 74.7% | OVCAR-3 ovarian 73.7% | HS 578T breast 101% | NCI/ADR-RES ovarian 73.1%

O=C(/C=C/c1ccccc1)Nc1ncc(Cc2ccccc2)s1
active: OVCAR-3 ovarian -34.1% | NCI/ADR-RES ovarian 2.68%
inactive: SR leukemia 15.3% | RPMI-8226 leukemia 20.2% | OVCAR-8 ovarian 23.7% | OVCAR-5 ovarian 18.5% | OVCAR-4 ovarian 14.1% | SK-OV-3 ovarian 15.4% | IGROV1 ovarian 26.1% | HS 578T breast 10.4%

COc1cc2oc(-c3cccc(NC(=O)c4ccc5c(c4)OCO5)c3)cc(=O)c2c(OC)c1OC
inactive: SR leukemia 11.5% | OVCAR-8 ovarian 46.3% | OVCAR-5 ovarian 93.9% | OVCAR-4 ovarian 58.1% | SK-OV-3 ovarian 98.1% | IGROV1 ovarian 47% | OVCAR-3 ovarian 53% | HS 578T breast 45.2% | NCI/ADR-RES ovarian 57.6%
active: RPMI-8226 leukemia -53.7%

NC(=O)c1c(NC(=O)c2ccc(Cl)cc2)sc2c1CCC(=O)C2
active: RPMI-8226 leukemia -14.3% | OVCAR-4 ovarian 9.18%
inactive: SR leukemia 13.3% | OVCAR-8 ovarian 61.3% | OVCAR-5 ovarian 86.5% | SK-OV-3 ovarian 93% | IGROV1 ovarian 52.6% | OVCAR-3 ovarian 32.6% | HS 578T breast 64% | NCI/ADR-RES ovarian 87.8%

COc1ccc(C2=NN(C(C)=O)C(c3ccc(Oc4ccnc5cc(Cl)ccc45)c(OC)c3)C2)cc1 (stereo not given)
inactive: SR leukemia 74.4% | RPMI-8226 leukemia 77.1% | OVCAR-8 ovarian 24% | OVCAR-5 ovarian 84.4% | SK-OV-3 ovarian 24.5% | IGROV1 ovarian 79.7% | OVCAR-3 ovarian 37.1% | HS 578T breast 58.9% | NCI/ADR-RES ovarian 44.7%
active: OVCAR-4 ovarian -17.2%

CCOC(=O)C/C(=N\Nc1cc(=O)[nH]c2ccc(Cl)cc12)C(=O)OCC
inactive: SR leukemia 47% | RPMI-8226 leukemia 57.2% | OVCAR-8 ovarian 110% | OVCAR-5 ovarian 98.9% | OVCAR-4 ovarian 107% | SK-OV-3 ovarian 123% | IGROV1 ovarian 97.6% | OVCAR-3 ovarian 110% | HS 578T breast 94.9% | NCI/ADR-RES ovarian 95.8%

CCOC(=O)N1CCN(S(=O)(=O)c2oc(-c3ccc(Cl)cc3)nc2C#N)CC1
inactive: RPMI-8226 leukemia 67.3% | OVCAR-8 ovarian 70.8% | OVCAR-5 ovarian 106% | OVCAR-4 ovarian 103% | SK-OV-3 ovarian 102% | IGROV1 ovarian 87.9% | OVCAR-3 ovarian 32.2% | HS 578T breast 102% | NCI/ADR-RES ovarian 102%
active: SR leukemia 4.64%

CCOC(=O)c1c(NC(=O)c2ccc(OC)cc2)sc2c(CN(C)C)c(O)ccc12
active: SR leukemia -21.5%
inactive: RPMI-8226 leukemia 15.8% | OVCAR-8 ovarian 84.2% | OVCAR-5 ovarian 90.6% | OVCAR-4 ovarian 85.2% | SK-OV-3 ovarian 99.6% | IGROV1 ovarian 90.7% | OVCAR-3 ovarian 106% | HS 578T breast 88.9% | NCI/ADR-RES ovarian 84.5%

O=c1oc2c(cnc3ccccc32)cc1-c1cccs1
inactive: SR leukemia 103% | RPMI-8226 leukemia 103% | OVCAR-8 ovarian 100% | OVCAR-5 ovarian 108% | OVCAR-4 ovarian 100% | SK-OV-3 ovarian 106% | IGROV1 ovarian 99.7% | OVCAR-3 ovarian 119% | HS 578T breast 99% | NCI/ADR-RES ovarian 104%
